Test results reported in PubChem BioAssay AID1159580 (chemical genetic matrix, 2015).
Values joined by “and” are separate entries in the source; they are usually repeats but may differ in a detail not shown here. Equal values may be shown once. The whole screen tested about 5,500 compounds, of which about 2,000 (36%) were called active. About 18% were inconclusive and are not listed. Cut-off read from the data, not from the text of the source: active = normalized growth mostly below about 0.91 (no sharp cut-off); inconclusive = no clear call, values can overlap the other calls; inactive = mostly above about 0.92. This is one part of the list.

Experiment: chemical genetic growth profiling, strain panel (AID 1159580);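 note: tested at 20 µM; growth read once vehicle control cultures reached saturation at 30 °C; 1 = growth at the plate median or of vehicle wells; lower values mean less growth of the strain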
Details: S. cerevisiae deletion strains, growth OD

Measured: normalized growth

C[C@]12C=CC(=O)C=C1CCC1C3C[C@@H](O)[C@](O)(C(=O)CO)[C@@]3(C)C[C@H](O)[C@@]12F (some centres undefined)
inactive: locus YAL021C, strain ccr4, active compounds read low 0.932 | locus YAL026C, strain drs2, active compounds read low 0.992 | locus YAL030W, strain snc1, active compounds read low 0.996 | locus YBL061C, strain skt5, active compounds read low 0.984 | locus YBR009C, strain hhf1, active compounds read low 0.999 | locus YBR021W, strain FUR4, active compounds read low 1.02 | locus YBR023C, strain chs3, active compounds read low 0.961 | locus YBR171W, strain sec66, active compounds read low 0.976 | locus YBR229C, strain ROT2, active compounds read low 1.01 | locus YBR231C, strain swc5, active compounds read low 1.01 | locus YBR279W, strain paf1, active compounds read low 0.973 | locus YCL011C, strain gbp2, active compounds read low 0.974 | locus YCL016C, strain dcc1, active compounds read low 0.958 | locus YCL029C, strain bik1, active compounds read low 0.98 | locus YCL061C, strain MRC1, active compounds read low 0.996 | locus YCL069W, strain vba3, active compounds read low 0.983 | locus YCR088W, strain abp1, active compounds read low 0.985 | locus YDL005C, strain med2, active compounds read low 0.997 | locus YDL035C, strain GPR1, active compounds read low 1.02 | locus YDL040C, strain nat1, active compounds read low 0.992 | locus YDL074C, strain BRE1, active compounds read low 1.04 | locus YDL101C, strain DUN1, active compounds read low 1.02 | locus YDL134C, strain PPH21, active compounds read low 1 | locus YDL185W, strain tfp1, active compounds read low 0.973 | locus YDL192W, strain arf1, active compounds read low 0.984 | locus YDR001C, strain nth1, active compounds read low 0.983 | locus YDR069C, strain doa4, active compounds read low 0.954 | locus YDR101C, strain arx1, active compounds read low 0.971 | locus YDR137W, strain rgp1, active compounds read low 0.965 | locus YDR150W, strain NUM1, active compounds read low 1.02 | locus YDR159W, strain sac3, active compounds read low 0.975 | locus YDR162C, strain NBP2, active compounds read low 1 | locus YDR195W, strain ref2 0.991 | locus YDR297W, strain sur2, active compounds read low 0.994 | locus YDR318W, strain mcm21, active compounds read low 0.985 | locus YDR334W, strain swr1, active compounds read low 0.976 | locus YDR335W, strain msn5, active compounds read low 0.984 | locus YDR388W, active compounds read low 0.982 | locus YDR392W, strain spt3, active compounds read low 0.896 | locus YDR502C, strain sam2, active compounds read low 0.981 | locus YEL003W, strain gim4, active compounds read low 1 | locus YEL037C, strain rad23, active compounds read low 0.987 | locus YEL061C, strain CIN8 (second series), active compounds read low 0.991 | locus YEL061C, strain CIN8, active compounds read low 1.01 | locus YER015W, strain faa2, active compounds read low 0.999 | locus YER016W, strain bim1, active compounds read low 0.942 | locus YER110C, active compounds read low 0.979 | locus YER111C, strain swi4, active compounds read low 0.975 | locus YER155C, strain BEM2 (second series), active compounds read low 0.989 | locus YER155C, strain BEM2, active compounds read low 1.01 | locus YER167W, strain BCK2, active compounds read low 1 | locus YFR010W, strain ubp6, active compounds read low 1 | locus YGL078C, strain dbp3, active compounds read low 0.981 | locus YGL086W, strain mad1, active compounds read low 0.996 | locus YGL167C, strain pmr1, active compounds read low 0.992 | locus YGL173C, strain kem1, active compounds read low 0.98 | locus YGL227W, strain vid30, active compounds read low 0.962 | locus YGL240W, strain doc1, active compounds read low 0.991 | locus YGL248W, strain PDE1, active compounds read low 1.02 | locus YGL253W, strain hxk2, active compounds read low 0.98 | locus YGR135W, strain pre9, active compounds read low 0.99 | locus YGR229C, strain SMI1, active compounds read low 1.01 | locus YGR252W, strain gcn5, active compounds read low 1.01 | locus YHR013C, strain ard1, active compounds read low 0.952 | locus YHR027C, strain rpn1, active compounds read low 0.998 | locus YHR030C, strain SLT2, active compounds read low 1.01 and 0.984 | locus YHR079C, strain IRE1 (second series), active compounds read low 0.973 | locus YHR079C, strain IRE1, active compounds read low 0.991 | locus YHR094C, strain hxt1, active compounds read low 0.984 | locus YHR129C, strain ARP1, active compounds read low 1.02 | locus YHR142W, strain chs7, active compounds read low 0.956 | locus YHR200W, strain rpn10, active compounds read low 0.988 | locus YIL066C, strain RNR3, active compounds read low 1.01 | locus YIL073C, strain SPO22, active compounds read low 0.984 | locus YIL125W, strain kgd1, active compounds read low 0.989 | locus YIR030C, strain dcg1, active compounds read low 0.98 | locus YJL092W, strain hpr5, active compounds read low 0.99 | locus YJL095W, strain BCK1 (second series), active compounds read low 0.995 | locus YJL095W, strain BCK1, active compounds read low 1.03 and 0.985 | locus YJL115W, strain asf1, active compounds read low 0.971 | locus YJL129C, strain trk1, active compounds read low 0.948 | locus YJL134W, strain LCB3, active compounds read low 1.01 | locus YJL154C, strain vps35, active compounds read low 0.967 | locus YJL164C, strain tpk1, active compounds read low 1.01 | locus YJL166W, strain qcr8, active compounds read low 1.01 | locus YJL168C, strain set2, active compounds read low 0.989 | locus YJL187C, strain SWE1 (second series), active compounds read low 1.01 | locus YJL187C, strain SWE1, active compounds read low 0.982 | locus YJR043C, strain POL32, active compounds read low 1.02
